The record followed here is PubChem BioAssay AID743449 (Broad Institute, 2014).

SMILES strings stand for the structures. Out of some 9,900 compounds screened, about 90 (0.9%) were called active. Inconclusive results (about 2%) are left out. The sample as a whole holds a higher share of actives than the screen did. Unmarked numbers belong to inactive results.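 Rule for the calls: active = mean normalized replicate activity at least 50 and at least half of replicates each reaching 50; inconclusive = only one of the two criteria met; inactive = neither criterion met.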

What is called inhibition is the drop in the measured response relative to a control, in per cent.

The assay is described as follows: reduction of CTGF mRNA in DLD1 cells – DLD1 colon cancer cells, RT-qPCR, single point, primary screen (AID 743449).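 Note: 0% = neutral control wells and 100% = dasatinib control wells; higher means stronger suppression of CTGF expression like dasatinib.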 The settings on record: 24 h, at 12.5 µM, active compounds read high. On the technique in general: Quantitative PCR measures a nucleic acid by following its amplification.
In the case of `CC(C)(C)[S@](=O)N1Cc2cc(C(=O)NC3CCC3)nc(-c3cccc(-c4ccccc4F)c3)c2[C@@H]1CCO`, the inhibition is 41%.

On to `CCNC(=O)c1cc2c(c(-c3cccc(-c4ccccc4F)c3)n1)[C@H](CCO)N(C(=O)CC1CC1)C2`, for which the inhibition was -97.9%.

Regarding `Cc1cccc(-c2ccc([C@H]3[C@@H](CO)N4CCCCN(S(=O)(=O)c5ccccc5F)C[C@@H]34)cc2)c1`, the inhibition is -8.63%.

As to `COc1ccc2c3c(n(C)c2c1)[C@@H](CO)N(Cc1ccncc1)CC31CN(C(=O)C2CCCCC2)C1`, the inhibition is 2.18%.

On to `CO[C@H]1CN(C)C(=O)c2ccc(NC(=O)c3nc4ccccc4s3)cc2OC[C@@H](C)N(Cc2cccnc2)C[C@@H]1C`, for which the inhibition was 1.26%.

Turning to `C[C@@H]1CN([C@@H](C)CO)C(=O)c2cc(NC(=O)Cc3ccccc3)ccc2O[C@@H](C)CCCCO[C@H]1CN(C)Cc1ccncc1`, the inhibition was 2.97%.

Consider `CC(C)(C)[S@](=O)N1Cc2cc(C(=O)NCCc3ccncc3)nc(-c3cccc(-c4cccc(C#N)c4)c3)c2[C@@H]1CCO`, for which the inhibition was 79.3% (active).

In the case of `C[C@@H]1CC=CC[C@H](c2ccc(F)cc2)NC(=O)[C@@H](Cc2ccccc2)N(C)C(=O)c2ccccc2O1` (mixture of isomers), the inhibition is 60.2% (active).

For `CCC(=O)N1Cc2cc(C(=O)NCc3cccc(F)c3)nc(-c3cccc(C4=CCCC4)c3)c2[C@H]1CCO`, the inhibition is 50.2% (active).

With `CS(=O)(=O)N1[C@H](CO)[C@@H](c2ccc(-c3ccccc3F)cc2)[C@@H]1C#N`, the inhibition is 16.4%.

On to `Cc1ccccc1-c1ccc([C@H]2[C@@H](CO)N3CCCCN(S(=O)(=O)Cc4ccccc4)C[C@H]23)cc1`, for which the inhibition was -18.5%.

Regarding `COc1ccc(S(=O)(=O)Nc2ccc3c(c2)C(=O)N([C@H](C)CO)C[C@H](C)[C@@H](CN(C)C(=O)Nc2c(C)noc2C)OCCCC[C@H](C)O3)cc1`, the inhibition is -7.64%.

Take `CCC(=O)N1C[C@H](C)[C@@H](OC)CN(C)C(=O)c2cc(NC(=O)Nc3ccc(Cl)cc3)ccc2OC[C@@H]1C`: the inhibition is 59.6% (active).

Consider `CCS(=O)(=O)N1CC(=O)N2[C@H](CO)[C@@H](c3ccc(C4=CCCCC4)cc3)[C@@H]2C1`, for which the inhibition was 0.977%.

As to `CCN1[C@@H]2c3ccc(C4=CCCC4)c(=O)n3C[C@@H]2[C@@H](CO)[C@@H]1C(=O)NC1Cc2ccccc2C1`, the inhibition is -18.3%.

As to `O=C(Nc1ccccc1F)N1C[C@@H]2[C@H](c3ccccc31)[C@@H](CO)N2C(=O)Cc1cccnc1`, the inhibition was 7.57%.

In the case of `C[C@@H]1CN([C@@H](C)CO)C(=O)c2ccccc2-c2ccccc2CO[C@H]1CN(C)S(=O)(=O)c1cn(C)cn1`, the inhibition is -9.13%.

As to `Cc1ccc(S(=O)(=O)N2CC[C@@H]3[C@@H](CO)Nc4ccc(-c5cccc(C(=O)N(C)C)c5)cc4[C@@H]32)cc1`, the inhibition was 4.93%.
